Screening results: PubChem, Sanford-Burnham Center for Chemical Genomics
In the library only some 2.2% were active in any assay of this set; here they are far more common.
KKLEB tox: counter-screen for CF NF-kB inhibitors: cytotoxicity; KKLEB CF airway cells viability, ATPlite luminescence, overnight; active compounds read low; cells stimulated with P. aeruginosa culture filtrate; hit rate 0.36% among 360,000; activity change (cytotoxicity), % at 5 µM; AID 602141;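 active = corrected activity change at or below -50% at 5 µM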
TRAIL sens C8: caspase-8 TRAIL sensitization; NB7+C8 cells + TRAIL, ATPlite viability luminescence; inhibition (viability loss, TRAIL sensitization), % at 10 µM; hit rate 1% among 360,000;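 active = compounds causing at least 50% loss of cell viability in the single-dose screen, relative to plate controls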
PPC-1+TRAIL kill: kills PPC-1 cancer cells in the presence of TRAIL; PPC-1 cells + TRAIL, ATPLite viability luminescence; cell killing (% activity), % at 4 µM or 5 µM; hit rate 0.41% among 220,000; AID 1443;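 active = cell killing above 50% in the first pass at 4 µM, then a duplicate retest at 5 µM averaging 50% or more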;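 also: plate controls were cells with TRAIL plus DMSO for no effect and medium-only wells lacking cells for full effect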
CF NFkB inh: blocks PAF-induced NF-kB reporter in cystic fibrosis cells; KKLEB NF-kB-GFP reporter, GFP fluorescence overnight; inhibition, % at 5 µM; hit rate 0.86% among 360,000;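 active = at least 50% inhibition at 5 µM, scaled per plate between neutral and stimulator controls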;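 also: PAF is a Pseudomonas aeruginosa culture filtrate used as stimulus; plate controls were PAF-stimulated DMSO wells for no effect and unstimulated DMSO wells for full effect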
iPSC survival up: hiPSC single-cell survival enhancement. ATPlite luminescence; 100% = ROCK inhibitor wells, 0% = DMSO. AID 602274. survival enhancement, % at 20 µM. hit rate 0.044% among 360,000; in the data active = survival enhancement above about 18%;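 also: cells exposed to compounds for 16 hours before the ATP read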
HIF-2a block: inhibitors of HIF-2a. AID 624352. 786-0 RCC cells HIF-2a reporter, luciferase luminescence, overnight. inhibition, % at 18.8 µM. hit rate 0.72% among 360,000;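 active = inhibition of the luminescence signal of 40% or more relative to plate controls, in a single-dose primary screen at 18.75 µM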
PPC1 cytotox: kills PPC-1 cells; cytotoxicity, % at 5 µM; hit rate 50% among 1,200; AID 1447; shares compounds with PPC-1+TRAIL kill; PPC-1 viability, ATPlite luminescence, overnight;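 active = reconfirmed compounds whose average cytotoxicity reaches 50% or more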;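 also: 0% = DMSO-treated cells and 100% = wells holding medium but no cells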
* marks the source's active call; other numbers are inactive results.

Cc1nc(-c2ccc(NC(=O)c3ccccc3)cc2)cs1 was read as KKLEB tox -35, TRAIL sens C8 76*, PPC-1+TRAIL kill 64*, CF NFkB inh -23, iPSC survival up -1, HIF-2a block -78 and PPC1 cytotox 61*.
Screening COc1ccccc1NC(=S)Nc1ccc2cn[nH]c2c1 returned KKLEB tox 4, TRAIL sens C8 -3, PPC-1+TRAIL kill 21, CF NFkB inh 6, iPSC survival up -1 and HIF-2a block -56.
Screening Cc1cc(C(=O)Nc2ccc3c(c2)OCCO3)co1 returned KKLEB tox 4, TRAIL sens C8 48, PPC-1+TRAIL kill 44, CF NFkB inh 28, iPSC survival up -2, HIF-2a block -228 and PPC1 cytotox 40.
For CCOC(=O)C1CCN(S(=O)(=O)c2ccc(NC(=O)OC)cc2)CC1 the results were KKLEB tox 9, TRAIL sens C8 5, PPC-1+TRAIL kill 8, CF NFkB inh -21, iPSC survival up 2, HIF-2a block 7 and PPC1 cytotox 9.
COc1ccc([C@H]2C[C@H](O)[C@@H](n3cc(-c4ccc(F)cc4)nn3)CN2CC2CCCCC2)cc1 was read as KKLEB tox -14, TRAIL sens C8 -10, CF NFkB inh 7, iPSC survival up 0 and HIF-2a block 10.
For O=C(Nc1ccc(Cl)c(Cl)c1)Nc1ccccc1O the results were KKLEB tox 17, TRAIL sens C8 9, PPC-1+TRAIL kill 31, CF NFkB inh 19, iPSC survival up 0 and HIF-2a block -345.
O=C(NCCc1ccccc1F)C(=O)Nc1nccs1 was read as KKLEB tox 5, TRAIL sens C8 10, PPC-1+TRAIL kill 0, CF NFkB inh 2, iPSC survival up 1, HIF-2a block -128 and PPC1 cytotox -1.
`Cc1nc2sc(-c3ccccc3)cc2c(=O)n1N` gave KKLEB tox -11, TRAIL sens C8 60*, PPC-1+TRAIL kill 47, CF NFkB inh -38, iPSC survival up -1, HIF-2a block 13 and PPC1 cytotox 47.
Screening COc1cccc(C(Nc2ccccc2)c2ccc3ccc(C)nc3c2O)c1 (configuration not stated) returned TRAIL sens C8 8 and HIF-2a block -98.
Screening Cc1ccc(Nc2nc(N)nc(CN3CCCCCC3)n2)c(C)c1 returned KKLEB tox -1, TRAIL sens C8 -1, PPC-1+TRAIL kill 5, CF NFkB inh 5, iPSC survival up 3 and HIF-2a block 14.
CC1C2NC(=O)N(Cc3ccccc3)C1(C)Oc1ccccc12 (configuration not stated) was read as KKLEB tox -6, TRAIL sens C8 -16, PPC-1+TRAIL kill -9, CF NFkB inh -7, iPSC survival up 0, HIF-2a block 10 and PPC1 cytotox -1.
For CC(C)COc1ccc(C/C(N)=N/n2cnnc2)cc1 the results were KKLEB tox -10, TRAIL sens C8 36, PPC-1+TRAIL kill 23, CF NFkB inh -11, iPSC survival up 2 and HIF-2a block 19.
CCOC(=O)C1(C)/C(=N/Nc2ccccc2)C(=O)C(=O)N1c1ccccc1 (configuration not stated) was read as KKLEB tox 18, TRAIL sens C8 2, PPC-1+TRAIL kill -9, CF NFkB inh -22, iPSC survival up 2, HIF-2a block -8 and PPC1 cytotox -1.
Screening COc1ccc(S(=O)(=O)N2CCN(CC(=O)NC(Cc3ccccc3)C(C)=O)CC2)cc1 (configuration not stated) returned KKLEB tox -4, TRAIL sens C8 -3, CF NFkB inh 17, iPSC survival up 0 and HIF-2a block 4.
CCN1C(=O)CC(Sc2ccccc2N)C1=O (configuration not stated) was read as KKLEB tox 4, TRAIL sens C8 2, PPC-1+TRAIL kill 12, CF NFkB inh -6, iPSC survival up -2, HIF-2a block -31 and PPC1 cytotox 8.
`O=C(/C=C/c1ccccc1Cl)Nc1ccc2c(c1)C(=O)NC2=O` gave KKLEB tox 8, TRAIL sens C8 15, PPC-1+TRAIL kill 14, CF NFkB inh -15, iPSC survival up -2 and HIF-2a block -21.
`CN=c1scc(C)n1/N=C/c1ccc(O)cc1O` gave KKLEB tox -13, TRAIL sens C8 67*, PPC-1+TRAIL kill 71*, CF NFkB inh -8, iPSC survival up -3, HIF-2a block -49 and PPC1 cytotox 71*.
Screening CC1CCN(S(=O)(=O)c2cc(C(=O)Nc3ccccn3)ccc2Br)CC1 returned KKLEB tox 9, TRAIL sens C8 13, CF NFkB inh 2, iPSC survival up 0 and HIF-2a block -4.
For COc1ccc(C2=CSC3=NCCN23)cc1Br the results were KKLEB tox -2, TRAIL sens C8 -2, CF NFkB inh 2, iPSC survival up 0 and HIF-2a block 8.
`Cc1nc2cc(Nc3nnc(-c4ccccc4)c4ccccc34)ccc2n1C` gave KKLEB tox -28, TRAIL sens C8 75*, PPC-1+TRAIL kill 71*, CF NFkB inh 8, iPSC survival up -5, HIF-2a block -174 and PPC1 cytotox 70*.
For CCCCN(C(=O)CSc1nnnn1C)C1CCS(=O)(=O)C1 (configuration not stated) the results were KKLEB tox 9, TRAIL sens C8 -6, CF NFkB inh -7, iPSC survival up 0 and HIF-2a block 9.
COC(=O)CSc1nc2cc(OC)ccc2cc1C#N was read as KKLEB tox -7, TRAIL sens C8 71*, PPC-1+TRAIL kill 69*, CF NFkB inh -75, iPSC survival up -2, HIF-2a block -339 and PPC1 cytotox 63*.
`CCOc1cccc2sc(Cl)nc12` gave KKLEB tox 0, TRAIL sens C8 -23, PPC-1+TRAIL kill 5, CF NFkB inh 6, iPSC survival up 0, HIF-2a block 15 and PPC1 cytotox 4.
Screening COc1cc(OC)cc(-c2c(-c3cccs3)c3cc(-c4ccc(OC)c(OC)c4)ccc3n2C)c1 returned KKLEB tox -10, TRAIL sens C8 -6, CF NFkB inh 8, iPSC survival up 0 and HIF-2a block 21.
`COC(=O)Cc1ccc(NC(=S)N2CCCC(C)C2)cc1` (configuration not stated) gave KKLEB tox -16, TRAIL sens C8 -5, PPC-1+TRAIL kill 68*, CF NFkB inh 0, iPSC survival up -1, HIF-2a block 23 and PPC1 cytotox 70*.
